From PubChem
Compounds with a hit are over-represented: about 0.92% of the library has one in this group of screens.
APEX1 inh: APE1 (human) endonuclease inhibition. recombinant APE1, TAMRA/BHQ-2 abasic DNA cleavage fluorescence. Potency, µM (top dose mostly 65.8 µM), for the others: at the top dose activity change, negative = inhibition, actives largely listed as inhibitors. 0.35% of 350,000 active;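 further: plate controls were vehicle for no effect and reference inhibitor for full effect; nearly all actives have a fitted effect of over 55% in size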
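Compound pre-exposure to 0.75 nM APE1, 15 min at ambient temperature. Reaction initiated with 50 nM TAMRA/BHQ-2 THF substrate, read immediately in kinetic mode, 525 nm excitation, 598 nm emission.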
BLM inh-1: Bloom syndrome helicase (human) inhibition; recombinant BLM DNA unwinding, fluorescence dequenching; Potency, µM (series often up to 56.1 µM), inactives show at the top dose activity change, negative = inhibition, most hits filed as inhibitors; 0.2% of 350,000 active; AID 2528;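 further: plate controls were vehicle for no effect and no enzyme for full effect; nearly all actives have a fitted effect of over 35% in size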
TDP1 block: inhibitors of human tyrosyl-DNA phosphodiesterase TDP1 | Q9NUW8 | recombinant TDP1, AlphaScreen DNA substrate cleavage | Potency, µM (titrated, usually from 130 µM), for the others: top-dose activity change, negative = inhibition, actives largely listed as inhibitors | AID 485290 | 0.28% of 350,000 active; further: nearly all actives have a fitted effect of over 40% in size
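Recombinant E. coli-expressed Tdp1 (1 nM) preincubated with compound 15 min at RT, then 5'-biotin/3'-phosphotyrosine-FITC DNA substrate (15 nM) added for 5 min. AlphaScreen beads (10 ug/ml) added, 10 min RT; tyrosine-FITC cleavage read as signal loss.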
FEN1 inhibitor: inhibitors of human flap endonuclease 1; P39748; Recombinant FEN1 flap cleavage, fluorescence, 15 min; Potency, µM (top dose mostly 114 µM), for inactives: at the highest dose activity change, negative = inhibition, actives largely listed as inhibitors; 0.35% of 390,000 active; AID 588795; further: nearly all actives have a fitted effect of over 65% in size
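Read-out was taken twice, immediately and after 15 min, following addition of 50 nM substrate to 10 nM FEN1 that had sat with test compound for 15 min at room temperature. Curves came from a four-parameter Hill model.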
RECQ1 inh-1: blocks DNA unwinding by human RECQ1 | 0.54% of 240,000 active | P46063 | AID 2549 | RECQ1 DNA unwinding, red fluorescence kinetic read | Potency, µM (series often up to 57.3 µM), for inactives: top-dose activity, negative = inhibition, usual class: inhibitors;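 further: plate controls were vehicle for no effect and no enzyme for full effect; nearly all actives have a fitted effect of over 30% in size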
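50 nM RECQ1T1 preincubated 15 min with compound in Tris pH 8.0 buffer with MgCl2, DTT, Tween-20 and 2.5 ug/ml poly(dI-dC); started with 200 nM TAMRA/BHQ-2 forked duplex and 2 mM ATP. Unwinding read as fluorescence (525/598 nm), two reads 2 h apart.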
BLM inh-2: BLM (human) helicase inhibition, confirmation | shares compounds with BLM inh-1 | Potency, µM, without a hit: max response, negative = inhibition, hits mostly inhibitors | BLM DNA unwinding, fluorescence quenching, biochemical | 40% of 220 active;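 further: strand separation dequenches TAMRA so unwinding raises red fluorescence; series mostly up to about 69 µM; nearly all actives have a fitted effect of over 45% in size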
RECQ1 inh conf: confirmation of human RECQ1 helicase inhibitors; AID 2708; shares compounds with RECQ1 inh-1; RECQ1 helicase DNA unwinding, fluorescence; 28% of 610 active; Potency, µM (doses to about 229 µM), inactives show at the top dose activity change, negative = inhibition, usual class: inhibitors; further: nearly all actives have a fitted effect of over 45% in size
RECQ1 ADP FP: ADP displacement flagged in RECQ1 inhibitor counter-screen; shares compounds with RECQ1 inh-1; ADP fluorescence polarization displacement counterscreen; Potency, µM (titrated, usually from 228 µM), without a hit: at the top dose activity change, negative = inhibition, hits mostly inhibitors; 27% of 530 active; further: nearly all actives have a fitted effect of over 45% in size
RECQ1 inh-2: blocks human RECQ1 DNA unwinding; recombinant RECQ1 DNA unwinding, red fluorescence; Potency, µM (top dose mostly 119 µM), inactives show at the highest dose activity, negative = inhibition, hits mostly inhibitors; shares compounds with RECQ1 inh-1; 15% of 1,100 active; further: nearly all actives have a fitted effect of over 50% in size
Starred values were filed as active, the others as inactive; [ ] = remark or other dose. The call rests on the fitted dose curve; in most records, active means well fitted curve in the direction sought with a large enough effect; inconclusive means small, poorly fitted or top-dose-only effect, or another doubt; inactive means no such curve, though single readings can be large; an effect the other way counts as inactive or inconclusive. Unless noted, on the % scale 0 is the no-effect control and ±100 the full control effect; potency means the concentration at half of the fitted maximal effect.

`O=C(O)c1ccccc1-n1cnnn1` gave APEX1 inh 0%, BLM inh-1 2%, FEN1 inhibitor 20% and RECQ1 inh-1 -3%.
Cc1noc(NS(=O)(=O)c2ccc(N/C=C\C(=O)c3ccc(Br)cc3)cc2)c1C was read as APEX1 inh -1%, BLM inh-1 -11%, TDP1 block 10%, FEN1 inhibitor 6%, RECQ1 inh-1 inconclusive and RECQ1 inh-2 -22%.
Cc1ccccc1OCCCCc1c(C)n[nH]c1C was read as APEX1 inh -1%, BLM inh-1 -3%, TDP1 block 6%, FEN1 inhibitor -18%, RECQ1 inh-1 inconclusive and RECQ1 inh-2 -14%.
For COCCCNC(=O)c1ccc2c3c(onc13)-c1ccccc1C2=O the results were APEX1 inh inconclusive, BLM inh-1 -7%, TDP1 block 7%, FEN1 inhibitor 45µM*, RECQ1 inh-1 13µM* and RECQ1 inh-2 50µM*.
O=C(O)CC(CC(=O)Nc1ccccc1C(=O)O)c1ccccc1 (configuration not stated) was read as APEX1 inh -2%, BLM inh-1 -2%, FEN1 inhibitor -7%, RECQ1 inh-1 -3%, RECQ1 inh conf 25% and RECQ1 ADP FP 0%.
Screening COc1ccc(-c2nn(-c3ccccc3)cc2C(=O)Nc2nccs2)cc1 returned APEX1 inh -8%, BLM inh-1 -8%, TDP1 block 12%, FEN1 inhibitor -9% and RECQ1 inh-1 inactive.
Screening COc1cc(NC(=O)c2ccccc2)c(OC)cc1NC(=O)Cc1cccs1 returned APEX1 inh 16µM*, BLM inh-1 11µM*, FEN1 inhibitor -20%, RECQ1 inh-1 13µM*, BLM inh-2 16µM*, RECQ1 inh conf inconclusive, RECQ1 ADP FP 22%[91.9 µM] and RECQ1 inh-2 inconclusive.
For COc1cc2nc(N3CCN(C(=O)C4CCCO4)CC3)nc(N)c2cc1OC (configuration not stated) the results were APEX1 inh -4%, BLM inh-1 -3%, TDP1 block -6%, FEN1 inhibitor -20% and RECQ1 inh-1 14%.
`C=C1CCN(C(C(=O)O)C(C)C)S(=O)(=O)c2ccccc21` (configuration not stated) gave APEX1 inh 22%, BLM inh-1 3%, TDP1 block 2%, FEN1 inhibitor inconclusive and RECQ1 inh-1 16%.
CS(=O)(=O)N(CC(=O)Nc1ccc(CC#N)cc1)c1ccc(C23CC4CC(CC(C4)C2)C3)cc1 was read as APEX1 inh 5%, BLM inh-1 -13%, TDP1 block 3%, FEN1 inhibitor -6%, RECQ1 inh-1 7.9µM* and RECQ1 inh-2 inconclusive.
CSc1ccc(S(=O)(=O)NCC(=O)OCC(=O)NCc2cccs2)cc1[N+](=O)[O-] was read as APEX1 inh -8%, TDP1 block -13% and FEN1 inhibitor -6%.
CC(=O)Oc1ccc(C(=O)Nc2cccc(C(=O)c3cccc(NC(=O)c4ccc(OC(C)=O)cc4)c3)c2)cc1 was read as APEX1 inh 15%, BLM inh-1 -28%, FEN1 inhibitor inconclusive, RECQ1 inh-1 14µM* and RECQ1 inh-2 inconclusive.
Screening CC/C(=N\Nc1ccnc2cc(Cl)ccc12)c1ccc(O)cc1 returned APEX1 inh -7%, BLM inh-1 -3% and FEN1 inhibitor -21%.
CCOc1ccc(C2CC(=O)NC(NC(=O)c3ccc(C)cc3)=N2)cc1 (configuration not stated) was read as BLM inh-1 -1%, TDP1 block 7% and FEN1 inhibitor -5%.
`Cc1cc(C)cc(NC(=O)c2nnn(Cc3cc(C)ccc3C)c2N)c1` gave APEX1 inh 3%, BLM inh-1 -9%, TDP1 block 3%, FEN1 inhibitor inconclusive, RECQ1 inh-1 1.8µM*, RECQ1 inh conf inconclusive, RECQ1 ADP FP inconclusive and RECQ1 inh-2 -18%.
Screening O=C(O)c1ccccc1/C=N/NC(=O)c1cc(-c2ccco2)nc2ccccc12 returned APEX1 inh 22µM*, BLM inh-1 14µM*, FEN1 inhibitor inconclusive, RECQ1 inh-1 22µM*, BLM inh-2 inconclusive, RECQ1 inh conf 40µM* and RECQ1 ADP FP 40µM*.
For Cc1cccc(N2CCC(N3CCN(C4CCCCC4)C(CCO)C3)CC2)c1C (configuration not stated) the results were APEX1 inh 22µM*, BLM inh-1 14µM*, TDP1 block 3%, FEN1 inhibitor 13%, RECQ1 inh-1 inconclusive, BLM inh-2 7% and RECQ1 inh-2 -13%.
For O=C(CSc1ccccc1F)NC(=O)NCc1ccco1 the results were APEX1 inh inconclusive, BLM inh-1 16µM*, TDP1 block -5%, FEN1 inhibitor -1%, RECQ1 inh-1 25µM*, BLM inh-2 inconclusive and RECQ1 inh-2 1%.
For O=c1[nH]c(Nc2ccc(F)cc2)cc2ccccc12 the results were APEX1 inh 7%, BLM inh-1 32µM*, TDP1 block 3%, FEN1 inhibitor 3%, RECQ1 inh-1 inconclusive, BLM inh-2 inconclusive and RECQ1 inh-2 -30%.
Screening CC(C)c1ncc([N+](=O)[O-])n1C returned BLM inh-1 1%.
O=C(O)CCCCCN1C(=O)/C(=C\c2cn(-c3ccccc3)nc2-c2cccs2)SC1=S was read as APEX1 inh -1%, BLM inh-1 16µM*, FEN1 inhibitor -5%, RECQ1 inh-1 -9%, BLM inh-2 32µM* and RECQ1 inh conf 2%[69.1 µM].
`Cc1cccc(N2CCN(C(=O)CCS(=O)(=O)c3ccc(Br)cc3)CC2C)c1` (configuration not stated) gave APEX1 inh -2%, BLM inh-1 -28%, FEN1 inhibitor -4%, RECQ1 inh-1 35µM* and RECQ1 inh-2 40µM*.
Screening CNc1ccc(Br)cc(C(=O)/C=C/c2ccc(OC)cc2)c1=O returned APEX1 inh inconclusive, BLM inh-1 inconclusive, TDP1 block -11%, FEN1 inhibitor 4%, RECQ1 inh-1 inconclusive and RECQ1 inh-2 -13%.
S=C(Nc1ccc2nsnc2c1)N1CCCC1 was read as APEX1 inh inconclusive, BLM inh-1 7.9µM*, TDP1 block 1%, FEN1 inhibitor 7%, RECQ1 inh-1 inconclusive, BLM inh-2 inconclusive and RECQ1 inh-2 12%.
